Methyltransferases: Primary Screen for Target Class Profiling of Small Molecule Inhibitors of Methyltransferases; purified enzyme, MTase-Glo SAH luminescence; active compounds read low; calls only at 40 µM; 25,000 tested, 3.9% active; AID 1745853, 2022; call rule not given here
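Each enzyme was assayed with SAM and its substrate. SAH formation detected by MTase-Glo luminescence; single-point 40 uM screen[…].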
MTase-Glo counter: detection enzyme interference, methyltransferase counter-screen. shares compounds with Methyltransferases. 180 tested, 6% active. Potency, µM (series often up to 57.3 µM), inactives show top-dose activity change, negative = inhibition, hits mostly inhibitors. AID 1745851. MTase-Glo coupled enzymes, SAH conversion luminescence, no MTase; active = well fitted inhibition curve with a large enough effect; inconclusive = small, poorly fitted or top-dose-only effect; note: potency is the fitted concentration of half-maximal effect
Starred values were filed as active, the others as inactive; i = inactive; ? = inconclusive; + = active, no number; [ ] = dose if it differs, or a comment. The sample as a whole holds a higher share of hits than the screen did. % is set by controls: 0 for no effect and ±100 for the full control effect.

SMILES | Methyltransferases | others
Cc1noc(C)c1-c1cnc(Nc2ccc(F)c(Cl)c2)c2c1CCO2 | i
C=CCn1c(=O)c2ccc(C(=O)NCC(C)C)cc2n2c(=O)n(CC(=O)N(C)c3ccccc3)nc12 | i
Cn1cccc1CN1CC(F)(F)C[C@H]1c1nnc(C2CC2)o1 | i
Cn1cnc(CN2CCNc3cc(Nc4ccccc4)ncc3C2)c1 | + | MTase-Glo counter=3.3%[85.7 µM]
COc1ccc(N2CCN(C(=O)c3cccc(Nc4nc5ccccc5n5nnnc45)c3)CC2)cc1 | i
CCOc1ccccc1CN1C(=O)CSc2c(c3ccccc3n2C)C1C(=O)NCc1ccccc1 (stereo not given) | i
COc1ccc(-c2cc3n(n2)CC(C)(C(=O)NCc2ccccc2OC)N(c2ccc(C)c(C)c2)C3=O)cc1 (stereo not given) | i
COc1ccc(Br)cc1[C@@H]1Nc2ccc(Cl)cc2[C@@H]2C=CC[C@@H]21 | i
CC(=O)Nc1ccc(CN2CCC3(C2)C(=O)N(C)c2ccccc23)cc1 (stereo not given) | i
Cn1nccc1-c1cc2c(cn1)CN(Cc1ccncc1)CCN2 | + | MTase-Glo counter=-2.7%[85.7 µM]
CCc1cc2c(cc3n2CC(C)(C(=O)NC2CCC(C)CC2)N(Cc2ccc(C)cc2)C3=O)s1 (stereo not given) | i
CCOC(=O)c1cc2n(n1)CC(C)(C(=O)NC1CCCC1)N(c1ccc(C)cc1Cl)C2=O (stereo not given) | i
O=C(CCc1nnc2n(Cc3ccccc3Cl)c(=O)c3ccccc3n12)NCCCN1CCCC1=O | i
O=C(CCc1nnc2n(Cc3ccc(Cl)cc3)c(=O)c3ccccc3n12)N1CCc2ccccc2C1 | i
CCCNC(=O)CCc1ccnc(N2CCCC2)c1 | i
COc1ccccc1NC(=O)Cn1nc2n(Cc3ccccc3)c(=O)c3ccccc3n2c1=O | i
COc1cccc(Nc2cc3c(cn2)CN(Cc2cccnc2)CCN3)c1 | + | MTase-Glo counter=-5.0%[85.7 µM]
Cc1ccc(NC(=O)Cn2nc3n(Cc4ccccc4)c(=O)c4ccccc4n3c2=O)c(C)c1 | i
Cc1cc(C)cc(NC(=O)CSc2nnc3n(CC(C)C)c(=O)c4ccccc4n23)c1 | i
CNC(=O)N1CCC(C2CCN(C(=O)NCc3cccc(OC)c3)C2)CC1 (stereo not given) | i
CN1CCCN(C[C@@H]2CN(C(=O)c3ccn(C)n3)C[C@@H]2CO)CC1 | i
COc1cncc(Nc2cnc3ccc(-c4ccccc4OC)nn23)c1 | i
CCN(Cc1nccn1C)C(=O)c1ccc(N2CCC(COC)C2)nc1 (stereo not given) | i
CCN1C(=O)c2cc(C(=O)NCc3ccc(F)cc3)nn2CC1(C)C(=O)NC1CCCC1 (stereo not given) | i
Cc1ccc(-c2n[nH]n3c2nc(=O)c2ccc(C(=O)NCc4cccnc4)cc23)cc1 | i
SMILES | Methyltransferases | others
COc1ccc(N2CCN(C(=O)c3cc(NC(C)=O)cc4nc(C)ccc34)CC2)cc1 | + | MTase-Glo counter=1.1%
COCCCN1C(=O)c2c(C(=O)OC)ncn2CC1(C)C(=O)NC1CCCCCC1 (stereo not given) | i
CN(C)CCN1C(=O)c2cc3occc3n2CC1(C)C(=O)NC1CCCCCC1 (stereo not given) | i
CCCC1c2ccc(C)n2CCN1C(=O)Nc1ccc(Br)c(C)c1 (stereo not given) | i
c1ccc(CO[C@H]2COCCN(c3nc4ccccc4o3)C2)cc1 | + | MTase-Glo counter=-3.9%[85.7 µM]
O=[S+]1([O-])NC2(CCCN(Cc3c(F)cccc3Cl)C2)COc2ccccc21 (stereo not given) | + | MTase-Glo counter=-6.9%
CCc1cc2c(cc3n2CC(C)(C(=O)NC2CCCCCC2)N(Cc2ccc(OC)cc2)C3=O)s1 (stereo not given) | i
O=C1N(Cc2ccc(F)c(F)c2)CCCC12CCN(c1nc3ccccc3o1)C2 (stereo not given) | i
Cc1ccc(Cn2c(=O)c3ccccc3n3c(=O)n(Cc4cccc(F)c4)nc23)cc1 | i
CC(=O)NC1CC2(CCN(Cc3ccc(O)cc3)CC2)c2ccccc21 (stereo not given) | + | MTase-Glo counter=2.0%
CN1C(=O)c2cc(NC(=O)CCC(=O)N3CCOCC3)ccc2N2CCN=C12 | i
CCCn1c(C)cnc1CC1CCN(C(=O)NCc2ccc(OC)cc2)C1 (stereo not given) | + | MTase-Glo counter=-3.7%
c1ccc(CN2CCNc3cnc(Nc4ccc(N5CCOCC5)cc4)cc3C2)cc1 | + | MTase-Glo counter=3.3%[85.7 µM]
O=C1NCCN1C1CCN(Cc2cccnc2)CC1 | i
COc1cccc(C2c3cccn3-c3sc4c(c3CN2C(=O)Nc2ccc(C)cc2)CCCC4)c1 (stereo not given) | i
CC(CNC(=O)c1cc2n(n1)CC(C)(C(=O)NC1CCCCCC1)N(C)C2=O)c1ccccc1 (stereo not given) | i
Cc1ccc(CN2C(=O)c3ccc(-c4ccco4)n3CC2(C)C(=O)NC2CCCC2)cc1 (stereo not given) | i
CN1C(=O)c2cc(C(=O)NCCN3CCCC3)nn2CC1(C)C(=O)NC1CCCCC1 (stereo not given) | i
COc1ccc(OCc2cc(C(=O)NC(CO)C(C)C)no2)c2ccccc12 (stereo not given) | + | MTase-Glo counter=2.3%
CCCn1c(C)cnc1CC1CCCN(S(=O)(=O)c2cc(OC)ccc2OC)C1 (stereo not given) | i
CC(C)NC(=O)c1ccc2c(=O)n(C3CC3)c3nn(CC(=O)Nc4cc(F)ccc4F)c(=O)n3c2c1 | i
COc1ccc(CNc2cc3c(cn2)CN(Cc2ccccc2)CCN3)cc1OC | + | MTase-Glo counter=-1.0%[85.7 µM]
Cc1noc(C)c1-c1cc2c(cc(C)n2CCN(C)C)c(Nc2ccncn2)n1 | + | MTase-Glo counter=-3.2%[85.7 µM]
O=C(NCc1ccccc1)c1ccc2c(=O)nc3c(-c4ccccc4)n[nH]n3c2c1 | i
O=C(c1ccc(C2CCCNC2)cc1)N1CCN(c2ccncc2)CC1 (stereo not given) | + | MTase-Glo counter=-3.3%
SMILES | Methyltransferases | others
Cc1ccc(CNC(=O)C2(C)Cn3cnc(C(=O)Nc4ccccc4C)c3C(=O)N2C2CC2)cc1 (stereo not given) | i
COc1ncccc1-c1nc(-c2c(C)noc2C)cc2cc(CN(C)C)oc12 | i
COc1cccc(CN2CC(=O)N(Cc3ccc(F)cc3)c3ccccc3S2(=O)=O)c1 | i
O=C(c1ccncc1)N1CCCC(CN2CCCC2)CC1 (stereo not given) | i
CC1(C(=O)NC2CCCCC2)Cn2nc(-c3ccco3)cc2C(=O)N1Cc1ccc2c(c1)OCO2 (stereo not given) | i
Cn1cc(CN2CCOc3cc([S+](=O)([O-])Nc4ccccc4)ccc3C2)cn1 | i
Cc1cc(C)c(NS(=O)(=O)c2ccc3[nH]c4c(c3c2)CCCC4)c(C)c1 | i
CC1(C(=O)Nc2ccccc2)CN(Cc2ccccc2)Cc2ccc(N3CCOCC3)nc21 (stereo not given) | i
CCCn1c(=O)c2ccc(C(=O)NC(C)C)cc2n2c(SCc3ccc(F)cc3)nnc12 | i
COc1cccc(NC(=O)CSc2nnc3[nH]c(=O)c(C(C)(C)C)nn23)c1 | i
COc1ccc(N2CCN(C(=O)c3ccc4c(=O)nc5c(-c6ccccc6F)n[nH]n5c4c3)CC2)cc1 | i
COc1ccccc1CNC(=O)CCc1nnc2n(Cc3ccc(F)cc3)c(=O)c3ccccc3n12 | i
